Luciferase inh – blocks purified firefly luciferase enzyme activity. purified P. pyralis luciferase, luminescence, biochemical. AID 1347043. Potency, µM (titrated, usually from 115 µM), actives largely listed as inhibitors. actives 2.5% (n = 76,000); further: on the % scale 0 is the no-effect control and ±100 the full control effect; nearly all actives have a fitted effect of over 65% in size
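Purified 10nM P. pyralis luciferase with 10uM D-luciferin and 10uM ATP in 50mM Tris acetate pH 7.5, 10mM Mg acetate, 0.01% Tween-20, 0.05% BSA. qHTS titration; luminescence read by CCD imager.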
HEK293 tox – kills HEK 293 cells | actives 6.6% (n = 94,000) | Potency, µM (series often up to 115 µM), inactives show at the highest dose activity change, negative = cytotoxicity, usual class: inhibitors | AID 1345083 | HEK 293 viability, ATP luminescence (CellTiter-Glo), 48-72 h; further: on the % scale 0 is the no-effect control and ±100 the full control effect; nearly all actives have a fitted effect of over 60% in size
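qHTS cytotoxicity; HEK 293, 250 cells/well; compound pinned; 48 or 72 hr, 37 degree Celsius, 5% CO2, 95% humidity; CellTiter-Glo, 10 min RT; luminescence (ATP).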
hNpr1 antagonist – human Npr1 receptor antagonism | P16066 | Potency, µM (highest dose often 46.3 µM), without a hit: at the highest dose activity change, negative = inhibition, usual class: inhibitors | actives 1.6% (n = 76,000) | HEK293 hNpr1 GloSensor cGMP, ANP-stimulated luminescence; calls by dose curve; further: on the % scale 0 is the no-effect control and ±100 the full control effect; nearly all actives have a fitted effect of over 60% in size
Target sequence (P16066 whole entry, looked up): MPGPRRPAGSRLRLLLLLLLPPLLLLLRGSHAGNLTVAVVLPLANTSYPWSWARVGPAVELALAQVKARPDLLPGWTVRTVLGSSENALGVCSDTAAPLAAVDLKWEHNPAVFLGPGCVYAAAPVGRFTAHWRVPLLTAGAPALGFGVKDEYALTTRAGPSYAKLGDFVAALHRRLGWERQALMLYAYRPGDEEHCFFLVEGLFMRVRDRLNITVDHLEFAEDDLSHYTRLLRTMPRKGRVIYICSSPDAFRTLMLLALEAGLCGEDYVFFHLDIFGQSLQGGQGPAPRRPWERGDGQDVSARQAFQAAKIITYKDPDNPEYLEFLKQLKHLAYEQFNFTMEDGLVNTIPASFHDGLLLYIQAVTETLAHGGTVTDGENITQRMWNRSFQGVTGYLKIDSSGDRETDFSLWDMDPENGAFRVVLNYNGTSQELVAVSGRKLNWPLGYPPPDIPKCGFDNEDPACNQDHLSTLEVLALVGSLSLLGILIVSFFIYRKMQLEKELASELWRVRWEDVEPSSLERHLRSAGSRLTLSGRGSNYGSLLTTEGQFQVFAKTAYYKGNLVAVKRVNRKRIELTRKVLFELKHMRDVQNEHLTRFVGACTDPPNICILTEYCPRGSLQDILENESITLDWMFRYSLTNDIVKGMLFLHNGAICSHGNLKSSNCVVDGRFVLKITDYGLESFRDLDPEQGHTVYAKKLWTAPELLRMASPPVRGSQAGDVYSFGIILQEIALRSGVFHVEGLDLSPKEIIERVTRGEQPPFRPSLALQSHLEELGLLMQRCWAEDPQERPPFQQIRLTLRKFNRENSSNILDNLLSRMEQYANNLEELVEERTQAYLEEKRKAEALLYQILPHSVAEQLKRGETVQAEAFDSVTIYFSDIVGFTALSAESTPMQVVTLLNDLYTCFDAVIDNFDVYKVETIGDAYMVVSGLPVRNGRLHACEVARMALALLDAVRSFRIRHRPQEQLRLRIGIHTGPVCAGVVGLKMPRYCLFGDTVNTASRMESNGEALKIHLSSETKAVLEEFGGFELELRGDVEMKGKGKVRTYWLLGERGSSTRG
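Compound pre-incubated 30 min at room temperature on GloSensor-loaded HEK293 cells stably carrying hNpr1 and the pGS-40F cGMP biosensor. Stimulation uses hNppA at 0.1 nM final; luminescence is taken at baseline and 20 min post-agonist.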
NIH3T3 tox – NIH 3T3 cell cytotoxicity; NIH 3T3 viability, CellTiter-Glo ATP luminescence, 48-72 h; actives 4.3% (n = 94,000); Potency, µM (highest dose often 96.7 µM), inactives show at the top dose activity change, negative = cytotoxicity, hits mostly inhibitors; further: on the % scale 0 is the no-effect control and ±100 the full control effect; nearly all actives have a fitted effect of over 55% in size
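Cells were seeded at 400 per well, treated with pin-transferred compound, and kept 48 or 72 hr at 37 °C before CellTiter-Glo addition and luminescence imaging of cellular ATP.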
Npr1 antag conf – hNpr1 antagonism, confirmation assay. Potency, µM (series often up to 57.6 µM), for inactives: at the highest dose activity change, negative = inhibition, most hits filed as inhibitors. actives 76% (n = 1,400). shares compounds with hNpr1 antagonist. HEK293 hNpr1 cGMP GloSensor luminescence, ANP-stimulated; calls by dose curve; further: nearly all actives have a fitted effect of over 70% in size
Npr2 selectivity – hNpr2 antagonism, selectivity versus Npr1. Potency, µM (highest dose often 57.6 µM), inactives show at the highest dose activity change, negative = inhibition, usual class: inhibitors. HEK293 hNpr2 GloSensor cGMP luminescence, CNP-stimulated. actives 67% (n = 1,400). shares compounds with hNpr1 antagonist. AID 1347046; calls by dose curve; further: nearly all actives have a fitted effect of over 70% in size
FLuc counter – FLuc enzyme inhibition, Npr1 counter-screen | shares compounds with hNpr1 antagonist | purified FLuc enzyme, luminescence, Km substrate | Potency, µM (series often up to 57.6 µM), without a hit: top-dose activity change, negative = inhibition, actives largely listed as inhibitors | actives 0.7% (n = 1,400) | AID 1347047; further: 0% is about no effect
GloSensor cGMP – reduces cGMP signal in GloSensor control cells | shares compounds with hNpr1 antagonist | HEK293 GloSensor cGMP, SNP-stimulated, luminescence | Potency, µM (top dose mostly 57.6 µM), without a hit: top-dose activity change, negative = inhibition, most hits filed as inhibitors | actives 69% (n = 1,400); calls by dose curve; further: on the % scale 0 is the no-effect control and ±100 the full control effect; nearly all actives have a fitted effect of over 70% in size
An asterisk follows results filed as active; i = inactive; ? = inconclusive; . = no result shown; [ ] = another dose, or the depositor's remark. An excerpt weighted towards active compounds, which were near 11% of everything screened. Unless noted, the call rests on the fitted dose curve; in most records, active means well fitted curve in the direction sought with a large enough effect; inconclusive means small, poorly fitted or top-dose-only effect, or another doubt; inactive means no such curve, though single readings can be large; an effect the other way counts as inactive or inconclusive. Potency means the concentration at half of the fitted maximal effect.

SMILES	Luciferase inh	HEK293 tox	hNpr1 antagonist	NIH3T3 tox	Npr1 antag conf	Npr2 selectivity	FLuc counter	GloSensor cGMP
O=C(Nc1ccc(Cl)cc1)NC1CCN(CCn2nc3n(c2=O)CCCC3)C1 (stereo unspecified)	.	-17%	.	?	.	.	.	.
COc1cc(NC(=O)Cn2c(N3CCC(C)CC3)nc(C)cc2=O)cc(OC)c1	i	?	6.3µM*	?	9.7µM*	12µM*	3%	6.9µM*
Cc1cc(NC(=O)C(C)(C)Oc2nn(CCOc3ccccc3)c3ccccc23)n(C)n1	i	?	25µM*	?	35µM*	35µM*	2%[86.2 µM]	31µM*
CCC1Oc2ccc(NC(=O)COc3ccccc3)cc2CN(Cc2ccccc2Cl)C1=O (stereo unspecified)	i	?	-13%	?	.	.	.	.
Cc1ccccc1-c1cnc2[nH]cc(CC(=O)NCc3cccnc3)c2c1	i	79µM*	32µM*	?	31µM*	28µM*	2%[86.2 µM]	25µM*
Cc1cc(C)n(CCC(=O)N2CCC3(CC2)CC(OCC2CC2)CCO3)n1 (stereo unspecified)	i	13%	6%	-15%	.	.	.	.
COCCO[C@H]1C(=O)N(C2CCN(C(=O)c3ccc(C#N)cc3)CC2)[C@H]1c1ccncc1	.	-2%	.	-26%	.	.	.	.
O=C(NCc1ccc(F)c(Cl)c1)c1cc2n(n1)CC(c1ccc(Cl)cc1)OC2 (stereo unspecified)	i	35µM*	?	?	?	-28%	3%	?
CC1CCN(C(=O)c2cc(CN3CCC(Cc4ccccc4)CC3)on2)CC1	i	?	-2%	-22%	.	.	.	.
CNC(=O)C1CN(c2ccccc2)C(=O)N1 (stereo unspecified)	i	4%[230 µM]	-14%[70.6 µM]	-9%[174 µM]	.	.	.	.
CSc1ccc(-c2cccc(C(=O)NCCNC(=O)c3ccc(C(F)(F)F)cc3)c2)cc1	.	-5%	.	-21%	.	.	.	.
COc1cccc(-c2noc(CC3CCN(C(=O)c4ccc(OC)c(OC)c4)CC3)n2)c1	i	?	11µM*	?	9.7µM*	12µM*	1%	11µM*
CC(C)NC(=O)N1CCNc2cnc(Nc3cccc(C(F)(F)F)c3)nc2C1	i	35µM*	13µM*	40µM*	18µM*	22µM*	-1%[86.2 µM]	16µM*
CC1=NS(=O)(=O)N(C)C=C1C(=O)OCc1noc(-c2ccccc2F)n1	i	-32%	11µM*	?	19µM*	17µM*	-13%	14µM*
Cn1c2c(c3cc(F)ccc31)CN(C(=O)Nc1ccc(Cl)cc1Cl)CC2	i	?	-13%	?	.	.	.	.
COc1ncccc1-c1cnc2[nH]cc(CC(N)=O)c2c1	i	-10%[230 µM]	-4%[70.6 µM]	?	.	.	.	.
Cc1nn(-c2ccc(F)cc2)c(Oc2ccccc2F)c1CCC(=O)NC(C)C	i	?	-25%	?	.	.	.	.
O=C(c1cccc(F)c1)N1CCC2(CC1)N=C(c1ccc(Br)cc1)NO2	i	?	?	?	.	.	.	.
O=C1COc2ccc(NCCc3ccccn3)nc2CN1Cc1ccc(C(F)(F)F)cc1	i	?	?	?	?	?	2%	?
CN1C(=O)CCCCC1C(=O)NCc1ccc(F)cc1 (stereo unspecified)	i	12%	-2%	i	.	.	.	.
CC(=O)Nc1ccc(S(=O)(=O)N[C@H]2CO[C@H]3[C@@H]2OC[C@@H]3Nc2nccc(-c3ccco3)n2)cc1	i	25µM*	13µM*	?	24µM*	24µM*	0%	27µM*
N#Cc1ccc(CN2CCc3nc(C(=O)Nc4cccc(C(F)(F)F)c4)oc3CC2)cc1	i	?	14µM*	?	17µM*	19µM*	-8%	11µM*
O=c1[nH]c2ccccc2n1C1CCN(c2nccc(-c3cccnc3)n2)CC1	i	14µM*	11µM*	32µM*	22µM*	24µM*	1%	19µM*
COc1ccc(CC(=O)NC2CCN(c3cc(-c4ccc(OC)cc4)[nH]n3)CC2)cc1	i	?	-25%	?	?	?	0%	-27%
Cc1ccccc1Oc1c(CCC(=O)NCC2CC2)c(C)nn1-c1ccc(F)cc1	i	?	?	25µM*	?	?	3%	?
SMILES	Luciferase inh	HEK293 tox	hNpr1 antagonist	NIH3T3 tox	Npr1 antag conf	Npr2 selectivity	FLuc counter	GloSensor cGMP
CCc1ccc(CNC(=O)C2CCN(c3cc(C(F)(F)F)ncn3)CC2)cc1	i	?	14µM*	?	22µM*	17µM*	4%	14µM*
O=C(NCc1ccccc1)C1CCN(C(=O)N2CC3CC(C2)[C@H]2CCCC(=O)N2C3)CC1 (stereo partly specified)	i	-2%	5%	4%	.	.	.	.
COc1cc(CN2CCC(C)(NC(C)=O)CC2)cc(-c2ccncc2)c1	.	.	.	.	22µM*	8.9µM*	2%[86.2 µM]	-18%[86.2 µM]
CNC(=O)c1cc(C)nc2onc(C3CCN(C(=O)c4ccncc4)C3)c12 (stereo unspecified)	.	4%	.	-18%	.	.	.	.
COc1ccc(C(=O)N2CCCN(c3cc(-c4ccc(Cl)cc4)[nH]n3)CC2)c(C)c1	i	50µM*	3.5µM*	?	9.7µM*	11µM*	0%	9.7µM*
O=C(CCC1CCCC1)N1CC(c2nnc(-c3ccncc3)o2)C2(CCOCC2)C1 (stereo unspecified)	i	?	-9%	-39%	.	.	.	.
O=C(Nc1ccncc1)C1=NO[C@@H]2CN(CCc3ccccc3)C[C@H]12	i	?	?	?	40µM*	?	5%[86.2 µM]	35µM*

From PubChem
